Screening results from PubChem.
Hits are enriched below; roughly 3.8% of the tested compounds scored in any of these assays.
HT1080-NT tox: kills 2HG-producing HT-1080-NT fibrosarcoma cells | HT-1080-NT fibrosarcoma viability, CellTiter-Glo ATP luminescence, 48 h | Potency, µM (series often up to 46.1 µM), for inactives: at the highest dose activity, negative = less viability, usual class: cytotoxic | 360,000 tested, 1.6% active;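 further: NT is the 2HG producing partner of a matched IDH1 knockdown line; 0% = DMSO-treated cells and -100% = media-only wells without cells; nearly all actives have a fitted effect of over 55% in size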
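Read-out is CellTiter-Glo luminescence after 10 minutes at room temperature, following 48 hours' compound treatment of HT-1080-NT cells (750 cells/well, RPMI, 5% FBS, 37 degrees C).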
S2 tox: cell viability loss in ATXN counter-screen; S2 cells (HEK-293 line with an ATXN2-luciferase reporter) viability, CellTiter-Fluor protease fluorescence, 24 h; Potency, µM (series often up to 56.7 µM), hits mostly cytotoxic; 400,000 tested, 0.49% active; AID 651635; further: nearly all actives have a fitted effect of over 40% in size
HT1080 IDH1KD tx: kills HT-1080 cells with IDH1 knockdown; Potency, µM (series often up to 46.1 µM), without a hit: top-dose activity, negative = toxicity, hits mostly cytotoxic; 360,000 tested, 2% active; HT-1080 IDH1 knockdown viability, ATP luminescence, 48 h; AID 686971;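 further: 0% = DMSO wells and -100% = cell-free medium wells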
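After a 2 h attachment period, IDH1KD HT-1080 cells took pin-transferred compound for 48 h at 37 °C; ATP-based luminescence after 10 min room-temperature reagent incubation reported viability.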
HepG2 tox-1: HepG2 cytotoxicity, counter-screen for TGF-b inhibitors; HepG2 CAGA-GFP viability, ATP luminescence, 18 h; Potency, µM (top dose mostly 46.1 µM), for the others: at the top dose activity change, negative = cytotoxicity, actives largely listed as cytotoxic; 410,000 tested, 0.76% active
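CellTiter-Glo luminescence gave cytotoxicity after 18 hours at 37 degrees C. The cells were HepG2 CAGA-GFP in 1% FBS DMEM, stimulated with 500 pg/mL TGF-beta after compound addition. %Activity was normalised to no-cell wells (complete cell-killing) and DMSO (no toxicity), and curves were fitted and classified.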
ATXN2 expr inh: reduces ATXN2 reporter expression in HEK-293 cells; AID 1745845; HEK-293 ATXN2-luciferase reporter, luminescence, 24 h; Potency, µM (highest dose often 57 µM), for the others: top-dose activity change, negative = inhibition, hits mostly inhibitors; 360,000 tested, 0.72% active; further: on the % scale 0 is the no-effect control and ±100 the full control effect; nearly all actives have a fitted effect of over 55% in size
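ATXN2-luciferase reporter cells (luciferase flanked by upstream and downstream ATXN2 gene portions) were treated 24 h at 37 °C with compounds at up to 57 uM. SteadyGlo luminescence gave expression; GF-AFC fluorescence gave viability.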
TGFb SMAD3 inh: TGF-b pathway inhibition. HepG2 CAGA-GFP TGF-b/SMAD3 reporter, GFP fluorescence, 18 h; TGF-beta stimulated, 500 pg/mL final. Potency, µM (series often up to 46.1 µM), without a hit: at the highest dose activity, negative = inhibition, actives largely listed as inhibitors. 410,000 tested, 1.2% active. AID 588855; further: on the % scale 0 is the no-effect control and ±100 the full control effect; nearly all actives have a fitted effect of over 65% in size
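HEPG2 CAGA-GFP cells (1000/well, DMEM with 1% FBS) were pre-incubated 2 h at 37 degrees C, given compound by pin tool, then stimulated with TGF-beta at 500 pg/mL final for 18 h before per-cell GFP fluorescence imaging.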
TGFb confirm: confirmation of TGF-b signaling inhibitors in HepG2 reporter cells. shares compounds with TGFb SMAD3 inh. HepG2 CAGA-GFP TGF-b reporter, GFP fluorescence, 18 h; cells stimulated with TGF-beta, 500 pg/mL. Potency, µM (top dose mostly 46.1 µM), for inactives: at the highest dose activity, negative = inhibition, most hits filed as inhibitors. 1,600 tested, 63% active; further: on the % scale 0 is the no-effect control and ±100 the full control effect; nearly all actives have a fitted effect of over 65% in size
HepG2 tox-2: HepG2 cytotoxicity, TGF-b inhibitor counterscreen; shares compounds with TGFb SMAD3 inh; HepG2 CAGA-GFP viability, ATP luminescence, 18 h; cells stimulated with TGF-beta, 500 pg/mL; Potency, µM (series often up to 46.1 µM), for the others: at the highest dose activity, negative = cytotoxicity, most hits filed as inhibitors; 1,600 tested, 27% active; AID 720535; further: on the % scale 0 is the no-effect control and ±100 the full control effect; nearly all actives have a fitted effect of over 70% in size
TGFb CCL64 inh: TGF-b inhibition, CCL64 orthogonal assay | shares compounds with TGFb SMAD3 inh | CCL64 CAGA-GFP reporter, TGF-b stimulated, GFP fluorescence, 18 h | Potency, µM (series often up to 46.1 µM), for the others: at the highest dose activity, negative = inhibition, usual class: inhibitors | 1,600 tested, 41% active; further: nearly all actives have a fitted effect of over 65% in size
TGFb COP inh: validation of TGF-b inhibitors in HepG2 COP promoter reporter; shares compounds with TGFb SMAD3 inh; HepG2 COP-GFP TGF-b reporter, GFP fluorescence, 18 h; cells stimulated by added recombinant TGF-beta; AID 720537; 1,600 tested, 3% active; Potency, µM (doses to about 46.1 µM), inactives show top-dose activity, negative = inhibition, actives largely listed as inhibitors; further: nearly all actives have a fitted effect of over 70% in size
* marks the source's active call; other numbers are inactive results; i = inactive; ? = inconclusive; · = no result shown; [ ] = dose if it differs, or a comment. The call rests on the fitted dose curve; in most records, active means well fitted curve in the direction sought with a large enough effect; inconclusive means small, poorly fitted or top-dose-only effect, or another doubt; inactive means no such curve, though single readings can be large; an effect the other way counts as inactive or inconclusive. Potency means the concentration at half of the fitted maximal effect.

SMILES | HT1080-NT tox | S2 tox | HT1080 IDH1KD tx | HepG2 tox-1 | ATXN2 expr inh | TGFb SMAD3 inh | TGFb confirm | HepG2 tox-2 | TGFb CCL64 inh | TGFb COP inh
COc1ccccc1CNC(=O)C(Cc1c[nH]c2ccccc12)NC(=O)OCc1ccccc1 (configuration not stated) | -16% | ? | -13% | -10% | -3% | 11µM* | ? | ? | ? | 25%
Clc1ccc(-c2csc3ncnc(Cl)c23)cc1 | -10% | i | -7% | -1% | -23% | -2% | · | · | · | ·
O=c1[nH]c(C2CCN(S(=O)(=O)c3ccc(F)cc3)CC2)nc2c1nnn2Cc1ccc2c(c1)OCCO2 | ? | i | 0% | -29% | · | 16µM* | 15µM* | -23% | ? | 5%
Cc1cc(NC(=S)NC(=O)C2CC2)ccc1Br | -11% | i | -8% | -2% | 71% | 4µM* | 0.82µM* | 0.46µM* | ? | 25%
C[C@H](CO)N1C[C@H](C)[C@@H](CN(C)Cc2ccc(Oc3ccccc3)cc2)Oc2c(NC(=O)c3ccncc3)cccc2C1=O | -23% | ? | -21% | 0% | 0% | 14µM* | 23µM* | ? | ? | 37%
O=C(c1cccc(Cl)c1)N1CCCC(Cn2cc(C(=O)N3CCCC3)nn2)C1 (configuration not stated) | · | i | · | · | · | · | · | · | · | ·
O=C(Cn1ncc(Cl)c(Cl)c1=O)N1CCN(S(=O)(=O)c2ccc3ccccc3c2)CC1 | 2.6µM* | · | 3.7µM* | -54% | ? | 4µM* | 2.6µM* | 2.6µM* | 5.2µM* | -22%
Cc1cc(NC(=O)CS(=O)(=O)c2cn(Cc3cccc(Br)c3)c3ccccc23)no1 | ? | ? | 21µM* | -10% | ? | 10µM* | 12µM* | -15% | ? | 31%
COc1ccc(N2CCN(C(=S)NCCc3ccccc3)CC2)cc1 | 0% | i | 6% | -1% | -4% | 0% | · | · | · | ·
CCOc1ccc(C(=O)Nc2cccc(OCc3cc(=O)n4cc(C)sc4n3)c2)cc1 | · | i | · | 0% | 3% | -20% | · | · | · | ·
CC(C)(CO)NCc1ccccc1OCC(=O)Nc1ccccc1 | 3% | i | 23% | -13% | 0% | -1% | · | · | · | ·
Cc1cccc(NC(=O)N2CC=C(c3c[nH]c4ccccc34)CC2)c1C | · | · | · | -58% | · | 38% | · | · | · | ·
CN(C)c1ncnc2c1ccn2C1OC(CO)C(O)C1O (configuration not stated) | 4.1µM* | i | 2.6µM* | 0.13µM* | 1% | 0.22µM* | 0.23µM* | 1.3µM* | 6.5µM* | 25%
CC(C)c1ccc(S(=O)(=O)NCc2nc3cccnc3n2Cc2ccc(F)cc2)cc1 | · | · | · | -22% | · | ? | · | · | · | ·
CC(C)(C)OC(=O)[C@H](Cc1ccccc1)NC(=O)c1nc[nH]c1C(=O)N[C@@H](Cc1ccccc1)C(=O)OC(C)(C)C | -19% | ? | ? | -12% | ? | 13µM* | 15µM* | ? | ? | 39%
Cc1onc(-c2ccccc2)c1C(=O)Nc1ncc([N+](=O)[O-])s1 | ? | ? | ? | -35% | ? | 8.9µM* | 15µM* | ? | 23µM* | 50%
O=C(OCc1ccccc1)c1ccc(NCc2cc(O)ccc2O)cc1 | 9.2µM* | · | 5.8µM* | -66% | 10µM* | 10µM* | 5.2µM* | 16µM* | 2.1µM* | -10%
O=C(c1cccn1-c1nnc(N2CCCC2)s1)N1CCN(c2ccccc2)CC1 | · | · | · | -26% | · | 0% | · | · | · | ·
COc1ccc(CCn2c3c(c(=O)[nH]c2=O)C(NC(=O)c2ccc(C(C)(C)C)cc2)(C(F)(F)F)C(=O)N3)cc1OC (configuration not stated) | · | i | · | 16% | 22% | -1% | · | · | · | ·
CCOC(=O)c1ccc(N2C(=O)c3n[nH]c(C)c3C2c2ccc(OC)cc2)cc1 (configuration not stated) | ? | i | ? | -26% | -1% | 3% | · | · | · | ·
CCCCCCCCCCCCCCC[C@H](O)[C@@H](N)CO | · | i | · | · | 5% | · | · | · | · | ·
CCCN(CC)C(CC)C(=O)Nc1c(C)cccc1C (configuration not stated) | · | i | · | · | · | · | · | · | · | ·
COc1cccc(OCCNc2cc(Cl)ccc2[N+](=O)[O-])c1 | 1% | i | 2%[9.24 µM] | -87% | 34% | -20% | · | · | · | ·
CC(C)C[C@H](NC(=O)c1nc[nH]c1C(=O)N1CCN(c2ccccc2)CC1)C(=O)OC(C)(C)C | -18% | i | -7% | -32% | 58% | ? | -8% | -3% | -24% | 5%
CCCCCCCN(c1ccccc1)[C@@H]1C[C@H]2CCCC(=O)N3CC[C@@H](C1)[C@@H]23 | -29% | · | -26% | 11µM* | ? | 10µM* | ? | ? | 21µM* | 21µM*
Cc1nc(N2CCC(C)CC2)c2c(C)c(C(=O)Nc3cccc(C(F)(F)F)c3)sc2n1 | ? | i | ? | -1% | · | 8% | · | · | · | ·
COCc1cc(S(=O)c2ccc(Cl)cc2)nc(C)n1 (configuration not stated) | ? | ? | ? | -124% | -42% | ? | ? | ? | 7.3µM* | -16%
O=C(NC1(C(F)(F)F)N=C(c2ccccc2)N(C2CCCCC2)C1=O)c1ccc(F)cc1 (configuration not stated) | · | i | · | -26% | 5% | -2% | · | · | · | ·
Cc1cc(C)c(CN2CCN(C(=O)Cn3cnc4c(OCc5ccccc5)ncnc43)CC2)c(C)c1 | ? | ? | ? | -23% | 0% | 13µM* | 3.7µM* | ? | ? | 39%
